Experimental data as given in PubChem BioAssay (NCI).
About 79,000 compounds went through this panel and 15% of them were active in at least one assay; those are over-represented in the sample as a whole. A number with no mark means an inactive call. Calls of active or inactive are those of the source. Rule as the data show it: active = growth inhibition above about 70%; inactive = the rest.

Key:
[1] = NCI Yeast Anticancer Drug Screen. Data for the wt1 strain (AID 149);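 also: 0% = growth of vehicle-treated wt1 cultures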; details: S. cerevisiae wt1 strain (SPY 50644) growth inhibition, hits give high values
Summary of the method: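 Vehicle-normalised growth inhibition; strain wt1; compound exposure.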

[2] = NCI Yeast Anticancer Drug Screen. Data for the rad50EPP+ strain (AID 151);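 also: 0% = growth of vehicle-treated control cultures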; details: S. cerevisiae rad50 mutant strain, hits give high values
Summary of the method: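 Growth inhibition read against vehicle controls in rad50EPP+ yeast, a strain altered in DNA damage repair, after compound exposure.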

[3] = NCI Yeast Anticancer Drug Screen. Data for the mgt1 strain (AID 153); details: S. cerevisiae mgt1 mutant growth inhibition, hits give high values
Summary of the method: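 mgt1 yeast grown with test compound; read-out is growth inhibition versus vehicle-treated cultures.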

[4] = NCI Yeast Anticancer Drug Screen. Data for the rad50 strain (AID 155);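 also: 0% = growth of vehicle-only cultures of the same strain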; details: S. cerevisiae rad50 strain growth inhibition, hits give high values
Summary of the method: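 A DNA repair-deficient yeast mutant serves as the test organism; compound-induced growth inhibition is calculated against vehicle-treated cells.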

[5] = NCI Yeast Anticancer Drug Screen. Data for the mec2-1 strain (AID 157); details: S. cerevisiae mec2-1 strain, hits give high values
Summary of the method: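 Yeast mec2-1 mutant treated with compound. Readout: growth inhibition vs vehicle controls.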

[6] = NCI Yeast Anticancer Drug Screen. Data for the rad14 strain (AID 159);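 also: 0% = growth of vehicle-treated control cultures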; details: S. cerevisiae rad14 strain growth inhibition, hits give high values
Summary of the method: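 Vehicle-treated cultures served as the baseline for growth inhibition of a DNA repair-mutant yeast strain exposed to each compound.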

[7] = NCI Yeast Anticancer Drug Screen. Data for the sgs1 mgt1 strain (AID 161);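 also: 0% = growth of cultures given vehicle only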; details: S. cerevisiae sgs1 mgt1 strain, hits give high values
Summary of the method: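 Read-out: growth inhibition vs vehicle controls. Cells: mutant yeast strain deficient in DNA damage repair.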

[8] = NCI Yeast Anticancer Drug Screen. Data for the CLN2oe strain (AID 163);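 also: 0% = growth of vehicle-only control cultures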; details: S. cerevisiae CLN2oe strain, hits give high values
Summary of the method: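 Read-out: yeast growth inhibition, expressed relative to vehicle-only controls. The strain bears an engineered cell-cycle alteration.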

[9] = NCI Yeast Anticancer Drug Screen. Data for the cln2 rad14 strain (AID 165);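 also: 0% = growth equal to vehicle treated cultures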; details: S. cerevisiae cln2 rad14 strain, hits give high values
Summary of the method: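 cln2 rad14 yeast strain; compound exposure; growth inhibition read vs vehicle controls.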

[10] = NCI Yeast Anticancer Drug Screen. Data for the bub3 strain (AID 167); details: S. cerevisiae bub3 mutant strain, hits give high values
Summary of the method: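 Inhibition values come from growth of compound-treated mutant yeast normalised to vehicle-treated controls.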

[11] = NCI Yeast Anticancer Drug Screen. Data for the wt2 strain (AID 169);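 also: 0% = growth of vehicle-treated yeast cultures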; details: S. cerevisiae wt2 strain growth inhibition, hits give high values
Summary of the method: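 Read-out: growth inhibition versus vehicle-treated control cultures after compound exposure of the yeast strain.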

[12] = NCI Yeast Anticancer Drug Screen. Data for the mlh1 strain (AID 171);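 also: 0% = growth of vehicle-treated control cultures of the same strain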; details: S. cerevisiae mlh1 strain growth inhibition, hits give high values
Summary of the method: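 Read-out: growth inhibition versus vehicle controls. Strain: engineered yeast with a defined DNA repair or cell cycle defect, compound-treated.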

[13] = NCI Yeast Anticancer Drug Screen. Data for the sgs1 strain (AID 173);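 also: 0% = growth of vehicle-only control cultures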; details: S. cerevisiae sgs1 mutant, hits give high values
Summary of the method: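 Read-out: yeast growth inhibition relative to vehicle controls, following compound exposure of a strain with a defined DNA repair/cell cycle alteration.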

[14] = NCI Yeast Anticancer Drug Screen. Data for the mlh1 rad18 strain (AID 175); details: S. cerevisiae mlh1 rad18 strain growth inhibition, hits give high values
Summary of the method: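 Yeast w/ defined DNA-repair lesions; compound exposure; growth vs vehicle controls → % inhibition.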

[15] = NCI Yeast Anticancer Drug Screen. Data for the rad18 strain (AID 177); details: S. cerevisiae rad18 mutant growth inhibition, hits give high values
Summary of the method: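 Readout: growth inhibition vs vehicle controls. Cells: genetically altered yeast strain, DNA repair defect.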

[16] = at 5.0 µM (retest, dose inferred, filed as 0.5)
[17] = at 50.0 µM (retest, dose inferred, filed as 5.0)

**Q.** Which growth inhibition ([1]; at 1.2 µM) does the source give for `CC[C@@]1(O)C(=O)OCc2c1cc1n(c2=O)Cc2cc3c(NC(=O)CN)cccc3nc2-1` here?
**A.** Its growth inhibition is 1%.

**Q.** What about the growth inhibition ([1]; at 3.7 µM) of the same compound?
**A.** The growth inhibition was -1%.

**Q.** And the growth inhibition ([1]; at 11.0 µM)?
**A.** Its growth inhibition is -2%.

**Q.** What about the growth inhibition ([1]; at 33.0 µM) of the same compound?
**A.** Its growth inhibition is -3%.

**Q.** And the growth inhibition ([1]; at 100.0 µM)?
**A.** Its growth inhibition is 0%.

**Q.** And the growth inhibition ([2]; at 1.2 µM)?
**A.** The growth inhibition was -4%.

**Q.** And the growth inhibition ([2]; at 3.7 µM)?
**A.** The growth inhibition was 2%.

**Q.** And the growth inhibition ([2]; at 11.0 µM)?
**A.** The growth inhibition was 6%.

**Q.** What about the growth inhibition ([2]; at 33.0 µM) of the same compound?
**A.** Its growth inhibition is 19%.

**Q.** What about the growth inhibition ([2]; at 100.0 µM) of the same compound?
**A.** The growth inhibition was 49%.

**Q.** And the growth inhibition ([3]; at 1.2 µM)?
**A.** Its growth inhibition is -3%.

**Q.** And the growth inhibition ([3]; at 3.7 µM)?
**A.** The growth inhibition was 1%.

**Q.** And the growth inhibition ([3]; at 11.0 µM)?
**A.** Its growth inhibition is 0%.

**Q.** What about the growth inhibition ([3]; at 33.0 µM) of the same compound?
**A.** The growth inhibition was -1%.

**Q.** And the growth inhibition ([3]; at 100.0 µM)?
**A.** Its growth inhibition is -3%.

**Q.** What about the growth inhibition ([4]; at 1.2 µM) of the same compound?
**A.** Its growth inhibition is 8%.

**Q.** And the growth inhibition ([4]; at 3.7 µM)?
**A.** The growth inhibition was 21%.

**Q.** What about the growth inhibition [4, 16] of the same compound?
**A.** The growth inhibition was 1%.

**Q.** What about the growth inhibition ([4]; at 11.0 µM) of the same compound?
**A.** The growth inhibition was 54%.

**Q.** And the growth inhibition ([4]; at 33.0 µM)?
**A.** Its growth inhibition is 79% (active).

**Q.** What about the growth inhibition [4, 17] of the same compound?
**A.** Its growth inhibition is 72% (active).

**Q.** What about the growth inhibition ([4]; at 50.0 µM) of the same compound?
**A.** The growth inhibition was 88.2% (active).

**Q.** And the growth inhibition ([4]; at 100.0 µM)?
**A.** Its growth inhibition is 88% (active).

**Q.** And the growth inhibition ([5]; at 1.2 µM)?
**A.** Its growth inhibition is -3%.

**Q.** And the growth inhibition ([5]; at 3.7 µM)?
**A.** The growth inhibition was -4%.

**Q.** What about the growth inhibition [5, 16] of the same compound?
**A.** The growth inhibition was -9%.

**Q.** What about the growth inhibition ([5]; at 11.0 µM) of the same compound?
**A.** The growth inhibition was -3%.

**Q.** What about the growth inhibition ([5]; at 33.0 µM) of the same compound?
**A.** Its growth inhibition is 1%.

**Q.** And the growth inhibition [5, 17]?
**A.** The growth inhibition was -5%.

**Q.** And the growth inhibition ([5]; at 50.0 µM)?
**A.** The growth inhibition was -11.8%.

**Q.** And the growth inhibition ([5]; at 100.0 µM)?
**A.** Its growth inhibition is 19%.

**Q.** What about the growth inhibition ([6]; at 1.2 µM) of the same compound?
**A.** The growth inhibition was 2%.

**Q.** And the growth inhibition ([6]; at 3.7 µM)?
**A.** The growth inhibition was -4%.

**Q.** What about the growth inhibition ([6]; at 11.0 µM) of the same compound?
**A.** The growth inhibition was 0%.

**Q.** And the growth inhibition ([6]; at 33.0 µM)?
**A.** The growth inhibition was -4%.

**Q.** What about the growth inhibition ([6]; at 100.0 µM) of the same compound?
**A.** The growth inhibition was -1%.

**Q.** And the growth inhibition [7, 16]?
**A.** The growth inhibition was -11%.

**Q.** And the growth inhibition [7, 17]?
**A.** The growth inhibition was -3%.

**Q.** What about the growth inhibition ([7]; at 50.0 µM) of the same compound?
**A.** The growth inhibition was -1.65%.

**Q.** And the growth inhibition ([8]; at 1.2 µM)?
**A.** The growth inhibition was 0%.

**Q.** What about the growth inhibition ([8]; at 3.7 µM) of the same compound?
**A.** The growth inhibition was -2%.

**Q.** And the growth inhibition ([8]; at 11.0 µM)?
**A.** The growth inhibition was -1%.

**Q.** And the growth inhibition ([8]; at 33.0 µM)?
**A.** The growth inhibition was -2%.

**Q.** What about the growth inhibition ([8]; at 100.0 µM) of the same compound?
**A.** The growth inhibition was 0%.

**Q.** What about the growth inhibition [9, 16] of the same compound?
**A.** Its growth inhibition is -35%.

**Q.** What about the growth inhibition [9, 17] of the same compound?
**A.** Its growth inhibition is -26%.

**Q.** What about the growth inhibition ([9]; at 50.0 µM) of the same compound?
**A.** Its growth inhibition is 26.9%.

**Q.** And the growth inhibition ([10]; at 1.2 µM)?
**A.** The growth inhibition was -12%.

**Q.** What about the growth inhibition ([10]; at 3.7 µM) of the same compound?
**A.** The growth inhibition was -6%.

**Q.** What about the growth inhibition [10, 16] of the same compound?
**A.** Its growth inhibition is -19%.

**Q.** And the growth inhibition ([10]; at 11.0 µM)?
**A.** Its growth inhibition is 8%.

**Q.** And the growth inhibition ([10]; at 33.0 µM)?
**A.** Its growth inhibition is 7%.

**Q.** And the growth inhibition [10, 17]?
**A.** Its growth inhibition is -3%.

**Q.** And the growth inhibition ([10]; at 50.0 µM)?
**A.** The growth inhibition was 8.3%.

**Q.** And the growth inhibition ([10]; at 100.0 µM)?
**A.** Its growth inhibition is -6%.

**Q.** What about the growth inhibition ([11]; at 1.2 µM) of the same compound?
**A.** The growth inhibition was -1%.

**Q.** And the growth inhibition ([11]; at 3.7 µM)?
**A.** The growth inhibition was 1%.

**Q.** What about the growth inhibition ([11]; at 11.0 µM) of the same compound?
**A.** The growth inhibition was 0%.

**Q.** What about the growth inhibition ([11]; at 33.0 µM) of the same compound?
**A.** The growth inhibition was -1%.

**Q.** What about the growth inhibition ([11]; at 100.0 µM) of the same compound?
**A.** Its growth inhibition is 0%.

**Q.** What about the growth inhibition ([12]; at 1.2 µM) of the same compound?
**A.** The growth inhibition was -5%.

**Q.** And the growth inhibition ([12]; at 3.7 µM)?
**A.** The growth inhibition was -3%.

**Q.** What about the growth inhibition ([12]; at 11.0 µM) of the same compound?
**A.** The growth inhibition was -3%.

**Q.** And the growth inhibition ([12]; at 33.0 µM)?
**A.** The growth inhibition was -6%.

**Q.** What about the growth inhibition ([12]; at 100.0 µM) of the same compound?
**A.** Its growth inhibition is 2%.

**Q.** What about the growth inhibition ([13]; at 1.2 µM) of the same compound?
**A.** Its growth inhibition is -2%.

**Q.** What about the growth inhibition ([13]; at 3.7 µM) of the same compound?
**A.** Its growth inhibition is -3%.

**Q.** What about the growth inhibition ([13]; at 11.0 µM) of the same compound?
**A.** Its growth inhibition is -2%.

**Q.** And the growth inhibition ([13]; at 33.0 µM)?
**A.** Its growth inhibition is -1%.

**Q.** What about the growth inhibition ([13]; at 100.0 µM) of the same compound?
**A.** The growth inhibition was 7%.

**Q.** What about the growth inhibition [14, 16] of the same compound?
**A.** The growth inhibition was -12%.

**Q.** What about the growth inhibition [14, 17] of the same compound?
**A.** Its growth inhibition is -9%.

**Q.** And the growth inhibition ([14]; at 50.0 µM)?
**A.** Its growth inhibition is -0.55%.

**Q.** And the growth inhibition ([15]; at 1.2 µM)?
**A.** The growth inhibition was -18%.

**Q.** What about the growth inhibition ([15]; at 3.7 µM) of the same compound?
**A.** Its growth inhibition is -6%.

**Q.** What about the growth inhibition ([15]; at 11.0 µM) of the same compound?
**A.** The growth inhibition was -19%.

**Q.** What about the growth inhibition ([15]; at 33.0 µM) of the same compound?
**A.** The growth inhibition was -8%.

**Q.** What about the growth inhibition ([15]; at 100.0 µM) of the same compound?
**A.** Its growth inhibition is -10%.
